Source: PubChem (National Center for Advancing Translational Sciences (NCATS))
Shiga toxin inh – inhibitors of Shiga toxin in Vero cells | Vero cells, Shiga toxin protein synthesis inhibition reporter | inhibition, % at 38.7 µM | hit rate 9.2% among 290,000; in the data active = inhibition mostly above about 28%, no sharp cut-off; inactive = mostly below about 43%; note: 0% is about no effect
CHX counter – counter-screen for Shiga toxin inhibitors: cycloheximide protein synthesis inhibition; hit rate 12% among 300,000; cell reporter, cycloheximide protein synthesis inhibition counterscreen; max response, %; in the data active = max response mostly above about 13%, no sharp cut-off; inactive = mostly below about 14%; note: read at 38.3 µM for the half of the compounds with a filed dose; 0% is about no effect
Pf growth 96h – P. falciparum growth inhibition at 96 hour, primary screen for plastid delayed-death inhibitors. P. falciparum luciferase reporter growth, 96 h. Potency, µM (top dose mostly 28.7 µM), for inactives: top-dose activity change, negative = inhibition, most hits filed as inhibitors. AID 504834. hit rate 6.9% among 320,000; note: potency is the fitted concentration of half-maximal effect; % is set by controls: 0 for no effect and ±100 for the full control effect
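Luminescence readout: decreased luciferase signal marks inhibited growth of reporter-expressing P. falciparum in infected red cells (2% hematocrit, 0.05% parasitemia final), exposed to compound two generations (96 h, 37 C, 5% CO2).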
AMA1 RON2 block – AMA1-RON2 (P. falciparum) interaction inhibition; AlphaScreen AMA1-biotinylated RON2 peptide binding; Potency, µM (titrated, usually from 58.2 µM), inactives show top-dose activity change, negative = inhibition, most hits filed as inhibitors; hit rate 0.2% among 360,000;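 note: potency is the fitted concentration of half-maximal effect; 0% = vehicle wells and -100% = peptide control; nearly all actives have a fitted effect of over 45% in size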
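AMA1 (3D7) with his tag at 25 nM final met compounds first, then biotinylated RON2 peptide at 25 nM; detection used donor plus acceptor beads, 10 µg/mL apiece, read by AlphaScreen after 30 min at room temperature.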
SARS PLP yeast – blocks SARS-CoV papain-like protease in a yeast assay; S. cerevisiae expressing SARS-CoV PLpro, growth rescue; Potency, µM (highest dose often 32.9 µM), inactives show at the top dose activity, positive = growth rescue, hits mostly activators; hit rate 0.19% among 330,000; calls by dose curve; note: potency is the fitted concentration of half-maximal effect; 0% is about no effect; nearly all actives have a fitted effect of over 55% in size
Pf growth 48h – P. falciparum growth inhibition at 48 hours (one generation) | P. falciparum luciferase growth in erythrocytes, 48 h | Potency, µM (doses to about 28.7 µM), for inactives: at the top dose activity change, negative = inhibition, usual class: inhibitors | hit rate 5.9% among 310,000 | AID 504832; note: potency is the fitted concentration of half-maximal effect; % is set by controls: 0 for no effect and ±100 for the full control effect
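Growth was read as firefly luciferase luminescence after a 48 h, 37 C, 5% CO2 exposure of compounds to reporter-bearing P. falciparum cultures (0.1% parasitemia, 2% hematocrit final) in Albumax-supplemented RPMI 1640.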
* hit, by the source's call; i = inactive; u = inconclusive; x = no result shown; [ ] = remark or other dose. Only some compounds are listed: those with a hit (about 19% of all), similar ones and a draw of the others. Unless noted, calls come from the whole dose curve; as a rule, active = well fitted curve in the direction sought with a large enough effect; inconclusive = small, poorly fitted or top-dose-only effect, or another doubt; inactive = no such curve, though single readings can be large; an effect the other way counts as inactive or inconclusive.

SMILES	Shiga toxin inh	CHX counter	Pf growth 96h	AMA1 RON2 block	SARS PLP yeast	Pf growth 48h
CS(=O)(=O)c1ccc(C(=O)Nc2ccc(N3CCCC3)cc2)c(Cl)c1	15.1	-1.1	u	66.6%	2.4%	u
COC(=O)Cn1c2ccccc2c2nc(=O)cc(C)n21	-10.4	-7.5	u	-2.5%	-0.2%	18.6%
Cc1cc(N2CCOCC2)nc(-c2ccccc2O)n1	-5.6	8.8	2.33µM*	6.8%	11.3%	13.8%
OCC1O[C@H](O[C@H]2C(O)C(O)C(O)O[C@@H]2CO)C(O)C(O)C1O (stereo partly drawn)	x	x	u	x	x	4.4%
Nc1ccccc1-n1cccc1	12.8	13.3*	31.6%	-3.3%	-0.8%	87.1%
O=C(C[n+]1ccc2ccccc2c1)c1ccccc1	39.4	20.4*	9.28µM*	27.3%	-0.5%	u
COC(=O)CSc1nc(C)cc(N2CCOCC2)n1	52.6*	26.7	61.2%	7.3%	2.9%	12.6%
O=C(O)c1cc(-c2cccc([N+](=O)[O-])c2)nc2ccccc12	2.2	-1.5	-20.8%	-1.1%	0.4%	-13.8%
Cc1noc(C)c1CSCC(=O)N(C)CC(=O)Nc1ccccc1C(F)(F)F	x	x	-22.7%	26.6%	-2.2%	-28.0%
COC(CNC(=O)C1CCN(S(=O)(=O)c2cccc3nsnc23)CC1)OC	-2.7	-1.9	17.2%	0.0%	0.8%	6.7%
COc1cccc(NC(=O)CSc2nn3c(=O)c(C)nnc3s2)c1	-9.0	-2.7	9.28µM*	21.1%	-0.7%	u
Cc1cc(N2CCOCC2)nc(SCC(=O)c2ccc(Cl)cc2)n1	-15.9	-3.3	u	3.5%	5.0%	u
O=c1oc(-c2ccccc2)nc2sc3c(c12)CCCC3	123.8*	40.9*	10.4%	7.9%	-4.3%	x
N#C/C(=C\c1ccc(O)c(O)c1)C(=O)Nc1ccccc1	x	x	u	-2.2%	x	u
O=C(C1CCCN(c2ncnc3c2nc2n3CCCCC2)C1)N1CCN(c2ccccc2)CC1 (stereo not drawn)	-6.4	-0.8	u	6.3%	u	u
C/C(=N\NC(=O)COc1ccc(C(C)(C)C)cc1)c1ccc(-n2ccnc2)cc1	31.4	31.3*	10.4µM*	0.0%[11.6 µM]	-46.8%	-78.1%
Cc1cccc(N(Cc2cc3ccccc3[nH]c2=O)S(=O)(=O)c2ccccc2)c1	7.6	-1.7	10.4µM*	-19.7%	-2.1%	14.7µM*
COc1ccc2c(c1)c1nnc(SCC(=O)N3CCCCC3C)nc1n2C (stereo not drawn)	-5.0	-4.0	8.28µM*	7.5%	-1.3%	0.4%
COC(=O)[C@@]1(Cc2ccccc2)[C@H]2C(=O)N(C)C(=O)[C@H]2[C@H]2CN=C(SC)N21	x	x	x	1.4%	7.9%	x
Cc1cc(C)c(C(=O)CSC2=NC(N)=C(C#N)C3(CCCCC3)C2C(N)=O)cc1C (stereo not drawn)	-9.4	3.4	u	14.9%	8.3%	x
O=C(O)CCCN1C(=O)C2C3C=CC(C2C1=O)C1C(=O)N(CCCC(=O)O)C(=O)C31 (stereo not drawn)	x	-3.7	19.9%	-9.1%	2.3%	7.0%
O=C(CSCc1ccc(F)cc1)Nc1ccccc1	53.1*	29.6*	44.3%	15.0%	-5.1%	-8.4%
COc1ccc(S(=O)(=O)N(C)C)cc1NC(=O)Cc1c[nH]c2ccccc12	1.1	-1.8	u	13.9%	-0.2%	u
O=C(c1ccc(=O)[nH]c1)N(c1ccccc1)C(CCc1ccccc1)c1nc2ccccc2[nH]1 (stereo not drawn)	x	x	x	0.2%	x	x
O=C(CCc1c[nH]c2ccccc12)N1CCN(S(=O)(=O)c2ccc(F)cc2)CC1	x	x	u	-5.9%	9.2%	u
CC(C)(C)c1ccc(C(=O)Nc2cnccn2)cc1	40.7*	27.5*	33.0%	-0.9%	-4.1%	182.3%
CN1C(c2ccccc2)CCOS1(=O)=O (stereo not drawn)	-4.7	0.1	3.0%	-0.4%	5.4%	28.1%
CCOC(=O)[C@]12CCCC=C1N(Cc1ccccc1)C(=O)[C@H](CC(=O)NCc1ccc(C)o1)C2	x	x	x	-12.6%	x	x
Cc1ccc(O)c(NC(=O)c2noc3c2CCCCC3)c1	184.6*	42.2*	-3.5%	10.4%	-9.1%	-81.1%
COc1ccc(N2CCN(C(=O)COC(=O)c3ccco3)CC2)cc1	-10.0	-2.6	30.9%	8.1%	2.2%	1.2%
